Assay results taken from PubChem BioAssay (NCATS).
Inconclusive results are not listed. Where a call stands in place of a potency, no number is given. Activity calls are given as the source filed them. Calls come from the whole dose curve; as a rule, active = well fitted inhibition curve with a large enough effect; inconclusive = small, poorly fitted or top-dose-only effect; inactive = flat fitted curve, though single readings scatter.

The compounds below were run against Voltage-gated inwardly rectifying potassium channel KCNH2 (Homo sapiens) (UniProt Q12809) (assay: qHTS Assay for Small Molecule Inhibitors of the Human hERG Channel Activity (AID 588834;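 note: lower thallium flux fluorescence means stronger hERG block; nearly all actives have a fitted effect of over 50% in size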)). Conditions: U2OS BacMam hERG, FluxOR thallium flux fluorescence; series mostly up to 46.1 µM.
Outline: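 U2OS cells BacMam-transduced with hERG, 2000 cells/well, compound ~10 min at 37 °C before stimulation buffer. FluxOR thallium flux fluorescence read kinetically on FDSS; decrease indicates block; AC50 from Hill fits.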
Potency is the fitted concentration of half-maximal effect.

Voltage-gated inwardly rectifying potassium channel KCNH2 (Homo sapiens), sequence (Q12809 whole entry, looked up): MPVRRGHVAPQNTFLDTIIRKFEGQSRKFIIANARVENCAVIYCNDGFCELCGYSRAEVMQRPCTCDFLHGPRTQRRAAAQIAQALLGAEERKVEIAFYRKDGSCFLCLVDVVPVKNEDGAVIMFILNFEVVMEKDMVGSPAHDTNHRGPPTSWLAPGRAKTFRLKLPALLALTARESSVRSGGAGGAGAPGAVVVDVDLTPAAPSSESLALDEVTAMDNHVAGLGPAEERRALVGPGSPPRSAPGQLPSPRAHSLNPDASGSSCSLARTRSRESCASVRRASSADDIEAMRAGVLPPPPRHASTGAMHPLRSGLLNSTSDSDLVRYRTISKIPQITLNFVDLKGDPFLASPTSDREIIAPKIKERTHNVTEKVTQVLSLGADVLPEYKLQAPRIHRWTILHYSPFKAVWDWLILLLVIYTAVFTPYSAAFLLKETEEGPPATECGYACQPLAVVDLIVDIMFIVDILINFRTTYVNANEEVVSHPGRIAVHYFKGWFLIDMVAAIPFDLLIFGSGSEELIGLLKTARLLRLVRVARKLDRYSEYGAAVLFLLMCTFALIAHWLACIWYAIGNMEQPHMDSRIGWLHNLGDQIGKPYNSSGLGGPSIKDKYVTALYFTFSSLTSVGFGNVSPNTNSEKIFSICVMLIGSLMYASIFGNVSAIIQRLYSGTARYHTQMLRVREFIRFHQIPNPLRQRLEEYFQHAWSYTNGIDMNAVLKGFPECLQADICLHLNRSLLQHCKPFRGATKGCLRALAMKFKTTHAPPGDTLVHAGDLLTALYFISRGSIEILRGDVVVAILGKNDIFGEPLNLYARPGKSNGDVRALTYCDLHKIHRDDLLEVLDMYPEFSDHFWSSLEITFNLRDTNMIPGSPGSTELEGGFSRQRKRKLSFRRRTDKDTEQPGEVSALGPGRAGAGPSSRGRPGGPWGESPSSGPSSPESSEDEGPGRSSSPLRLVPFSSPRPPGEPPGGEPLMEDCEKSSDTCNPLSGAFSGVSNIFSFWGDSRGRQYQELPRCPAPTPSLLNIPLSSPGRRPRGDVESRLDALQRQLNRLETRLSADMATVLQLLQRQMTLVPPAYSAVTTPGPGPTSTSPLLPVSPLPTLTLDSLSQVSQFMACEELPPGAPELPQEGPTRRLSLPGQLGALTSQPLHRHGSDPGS

Compound	Potency
CCCCCCCCOc1ccccc1C(=O)Nc1ccc(C(=O)OCC[N+](C)(CC)CC)cc1	inactive
O=C(OC1C[C@H]2CC[C@@H](C1)[N+]21CCCC1)C(O)(c1ccccc1)c1ccccc1 (stereo not given in full)	inactive
CN(C)C(=O)COC(=O)Cc1ccc(OC(=O)c2ccc(N=C(N)N)cc2)cc1	inactive
CCOc1cc(CC(=O)N[C@@H](CC(C)C)c2ccccc2N2CCCCC2)ccc1C(=O)O	inactive
CCN(CC)CCOc1ccc(Cc2ccccc2)cc1	5.01 µM (active)
CC1(C)CCC(C)(C)c2cc(NC(=O)c3ccc(C(=O)O)cc3)ccc21	inactive
O=C(NC(Cc1cc(=O)[nH]c2ccccc12)C(=O)O)c1ccc(Cl)cc1 (stereo not given)	inactive
Cc1c(OCC(F)(F)F)ccnc1CS(=O)c1nc2ccccc2[nH]1 (stereo not given)	inactive
C=C(c1ccc(C(=O)O)cc1)c1cc2c(cc1C)C(C)(C)CCC2(C)C	inactive
